# Hits are enriched below; roughly 8.9% of the tested compounds scored in any of these assays.
# D1 allo mod = allosteric modulators of human D1 dopamine receptor; B-score at 10 µM; AID 641; 5.9% of 58,000 active; HEK293 D1, CRE-luciferase, dopamine EC30 potentiation; actives deviate in either direction;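 active means luminescence count or its row- and column-corrected plate score outside the 99.7% band of the plate's sample wells, on either side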
# WNV protease inh = blocks West Nile virus NS2B-NS3 protease activity; 0.18% of 65,000 active; WNV NS2B-NS3 protease, fluorogenic substrate Ex360/Em465; hits give low values; z-score (concentration not given with the values); AID 577; in the data active means z-score below about -3
# Target sequence (P06935 1371-1501 limits assumed): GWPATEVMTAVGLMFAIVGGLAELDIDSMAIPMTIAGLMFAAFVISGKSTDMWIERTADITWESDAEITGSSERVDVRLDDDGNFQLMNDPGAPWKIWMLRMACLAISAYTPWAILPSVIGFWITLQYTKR
# Target sequence (P06935 1502-1679 limits assumed): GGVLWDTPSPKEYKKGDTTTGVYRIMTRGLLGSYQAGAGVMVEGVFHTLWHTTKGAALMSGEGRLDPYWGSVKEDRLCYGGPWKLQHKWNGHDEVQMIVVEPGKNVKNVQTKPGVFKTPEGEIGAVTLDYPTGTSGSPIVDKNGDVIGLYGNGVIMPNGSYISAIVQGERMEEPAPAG
# M1 antagonist = M1 muscarinic receptor (rat) antagonism; P08482; CHO-M1 cells, Fluo-4 calcium, ACh EC80 antagonist mode; hits give low values; B-score at 10 µM; 3.4% of 64,000 active;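 active means calcium fluorescence response, raw or row-and-column corrected B-score, differing from the plate sample mean either way at a set confidence level, mostly lower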
# Htt clearance = mutant huntingtin protein clearance; HeLa Exon1htt(103Q)mCFP, aggregate imaging; zero = plate's median compound well; inhibition, % at 1.5 µM; 0.42% of 47,000 active; AID 853;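 active means inhibition of aggregate fluorescence above about 70%, also judged a hit by eye on the cell image, limit read from the data, passing the limit was not always enough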;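 further: cells exposed to compound for three days before fixation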
# M1 agonist = agonists of M1 muscarinic receptor | CHO-M1 cells, Fluo-4 calcium fluorescence, agonist mode; hits give high values | B-score at 10 µM | 3% of 64,000 active | AID 626;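 active means fluorescence rise, raw or as B-score row- and column-corrected plate score, outside the 99.7% band of its plate's samples, either direction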
# M1 antag confirm = M1 muscarinic receptor (rat) antagonism, confirmed; shares compounds with M1 antagonist; CHO-M1 cells, Fluo-4 calcium, ACh EC80 antagonism; hits give low values; calcium response (max-min fluorescence) at 10 µM; 43% of 1,700 active; AID 677;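 active means calcium response below the same-plate mean of wells given acetylcholine alone at its 80%-effect dose, minus 3 SD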;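 further: raw fluorescence intensity difference in arbitrary instrument units and not normalized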
# mGluR4 antag = selectivity test for M1 antagonists: human mGluR4 receptor. CHO-mGluR4 calcium flux, Fluo-4 fluorescence, glutamate EC80; hits give low values. fluorescence response (max-min) at 10 µM. 0.9% of 1,700 active. shares compounds with M1 antagonist;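 active means fluorescence response below the plate's average for near-maximal glutamate wells, less 3 SD of those wells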;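 further: raw unnormalized fluorescence span taken in the window right after glutamate addition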
# Starred values were filed as active, the others as inactive; / = not tested or not shown.
SMILES,D1 allo mod,WNV protease inh,M1 antagonist,Htt clearance,M1 agonist,M1 antag confirm,mGluR4 antag
CS(=O)(=O)N(CC(N)=O)c1ccc2c(c1)OCO2,-0.32,0.54,0.054,/,0.088,/,/
COc1ccc(Cc2nc(-c3ccccc3)no2)cc1,0.57,-0.45,-2.1*,-11,0.14,611,263
O=C(NC1CCCCCC1)C1CCN(c2nc3ccccc3o2)CC1,-1,1.6,-2.8,/,-0.21,/,/
CCOC(=O)C1CCN(S(=O)(=O)c2cccc(-c3cn4ccccc4n3)c2)CC1,-1,0.32,-3.1*,37,0.45,601,247
COc1ccc2c(c1)Sc1ccccc1N2CCN(C)C,-1.7,0.21,-8.6*,/,0.44,114*,247
CCCCNS(=O)(=O)c1ccc2nc(SCC(=O)Nc3sccc3C#N)[nH]c2c1,-1.7,1.3,-3.1*,29,0.58,523,204
CC(C)OCC(O)CS(=O)Cc1ccccc1 (stereo not given),/,/,/,-96,/,/,/
O=c1n(-c2ccccc2)c(=O)n(Cc2ccccn2)n1Cc1ccccn1,/,0.21,-0.062,/,0.98,/,/
CCOC(=O)c1ccc(NC(=O)c2ccc(CN3CCOCC3)cc2)cc1,-1.4,-0.36,-7.3*,69,1.6,418*,259
CCn1c(SCC(=O)O)nnc1C1CCCCC1,-1.1,-0.21,-4.7*,/,-0.82,562,178
COCCn1c(SCC(=O)N2CCCc3ccccc32)nc2ccccc2c1=O,-0.88,-0.02,-1.9*,/,-0.12,589,254
CCn1c(C)cc2c(c1=O)C(c1ccccc1Br)C(C#N)=C(N)O2 (stereo not given),-2.4,1.4,/,/,/,/,/
CN1CCN(C2=Nc3ccccc3Oc3ccc(Cl)cc32)CC1,-5.4,-0.59,-13*,/,0.27,15*,267
O=C(NCCCN1CCCCC1)c1ccc2c(=O)n(CCc3ccccc3)c(=O)[nH]c2c1,-3.7,-0.0053,-0.018,/,-0.89,/,/
CCCNC(=O)c1cc2c(C(F)(F)F)nn(C)c2s1,/,/,/,45,/,/,/
CN(C)C(CNC(=O)CSc1nnc(-c2ccco2)o1)c1ccccc1 (stereo not given),-0.52,0.02,0.73,-43,-0.14,/,/
CCCCOc1nc2ccccc2nc1C(C#N)C(=O)NC1CCCCC1 (stereo not given),/,0.39,-0.27,/,5.6,/,/
Cc1ccc2nc3c(cc(C(=O)NCc4ccccc4)c(=N)n3CCCn3ccnc3)c(=O)n2c1,0.98,2.6,-4.2*,/,0.18,372,229
CCCCSc1nc2c(c(=O)[nH]c(=O)n2C)n1CCc1ccccc1,/,0.19,-0.035,/,-0.0089,/,/
O=C(CCC1CCCC1)N1CCN(C(=O)c2ccco2)CC1,-0.28,0.69,-3*,72*,0.14,654,237
O=C(O)CCn1c(C2CCCCC2)nc2ccccc21,0.36,0.57,0.054,/,-0.25,/,/
CC1CCN(CC(O)COC2CCC(C(C)(C)C)CC2)CC1 (stereo not given),-1.3,-0.61,-4*,-45,-0.09,481,230
CC1=N/C(=C\c2ccc([N+](=O)[O-])cc2)C(=O)N1c1cc(Cl)ccc1C,/,/,/,21,/,/,/
Cn1c(=O)c2c(SCc3cccnc3)nc(C3CC3)nc2n(C)c1=O,3.5,1.6,-1.8,-29,1.8,/,/
COc1cccc(C2C(C(=O)c3cccs3)=C(O)C(=O)N2CCCn2ccnc2)c1OC (stereo not given),1.6,0.44,0.048,/,0.01,/,/
SMILES,D1 allo mod,WNV protease inh,M1 antagonist,Htt clearance,M1 agonist,M1 antag confirm,mGluR4 antag
O=C(C1CCN(S(=O)(=O)c2cccc3cccnc23)CC1)N1CCCC1,-0.16,0.64,0.054,/,0.3,/,/
Cc1cccc(C2CC(c3ccc(Cl)cc3)Nc3nc(N)nn32)c1 (stereo not given),2,-0.47,-0.079,-28,-2.3,/,/
Cc1ccc(-c2nc(C(=O)NC3CCCCCC3)no2)cc1,-0.13,1.7,-0.3,/,0.72,/,/
COc1cc2c(cc1OC)C(C(=O)N1CCN(c3ccccn3)CC1)C(c1cccs1)N(C)C2=O (stereo not given),-0.27,1.4,-2.1*,-29,0.51,604,239
CCCCN1C(=O)C2ON(c3ccccc3C)C(c3ccco3)C2C1=O (stereo not given),-0.24,1.4,-0.94*,/,0.19,532*,223
Cc1cc(N2CCN(c3nc(N4CCOCC4)nc4ccccc34)CC2)c2ccccc2n1,/,-0.1,-7.1*,/,0.28,24*,239
CCOc1ccc2c(c1)c1nnc(SCC(=O)N3CCCCC3C)nc1n2C (stereo not given),-1,0.73,-3.2*,-3,-0.33,435,213
